From PubChem BioAssay AID1272365 (Small Molecule Screening Facility, UW Madison, 2023)
“And” between values parts separate entries of the source, which are not always exact repeats. Equal values may be shown once. The whole screen tested about 430,000 compounds, of which about 2,600 (0.6%) were called active. No stated cut-off is given here; in the data, active means inhibition mostly above about 37% (no sharp cut-off); inactive means mostly below about 20%. The sample as a whole holds a higher share of actives than the screen did.

What follows are compounds tested on PriA–SSB C-terminal tail interaction (Klebsiella pneumoniae) (assay: blocks PriA binding to SSB C-terminal tail, primary screen, biochemical, AlphaScreen (AID 1272365;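 further: plate controls were negative control peptide for no effect and reference peptide for full effect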)). Settings: AlphaScreen SSBct-PriA binding, biotinylated peptide; at 33 µM, stronger effect = higher value.
In the case of `CC(=O)c1ccc(S(=O)(=O)N2CC(S(=O)(=O)c3ccc(Cl)cc3)C2)cc1`, the inhibition is reported as -15% (inactive). With `Cc1ccc2c(c1)C1CN(C)CCC1N2S(=O)(=O)c1ccc(Oc2ccc([N+](=O)[O-])cc2)cc1` (stereo unspecified) the inhibition was 17.5% (inactive). For `CSc1ccccc1C(=O)Nc1nnc(-c2cc(C)nn2C)o1`, the inhibition was 6% (inactive) and 0% (inactive). For `C=CCn1c(C)cc(C2=NNC(=NCC)SC2)c1C`, the inhibition was 29.4% (inactive). In the case of `c1cncc(-c2nnc3sc(-c4cc5ccccc5o4)nn23)c1`, the inhibition is reported as -28% (inactive). In the case of `COC(=O)c1ccccc1NC(=O)c1snnc1C`, the inhibition is reported as -11% (inactive). For `CC(Cc1cccs1)NC(=O)Cc1ccccc1Cl` (stereo unspecified), the inhibition was -11% (inactive). With `O=S(=O)(/C=C/c1ccccc1)N1CCCSCC1CN1CCOCC1` (stereo unspecified) the inhibition was -4% (inactive). With `Cn1ccnc1S(=O)(=O)C1CCN(C(=O)c2ccc3nsnc3c2)CC1` the inhibition was -12% (inactive). With `O=C(c1ccc(S(=O)(=O)N2CCCCC2)cc1)N(c1cccc(Cl)c1)C1C=CS(=O)(=O)C1` (stereo unspecified) the inhibition was -8% (inactive). For `O=C(COc1ccc(F)cc1)Nc1ccc2c(c1)N(C(=O)c1ccco1)CC2`, the inhibition was 0% (inactive). For `O=C1c2ccccc2NC(c2ccccn2)N1NS(=O)(=O)c1ccccc1` (stereo unspecified), the inhibition was -13.5% (inactive). With `CCCN1CCCc2cc(CCNC(=O)CCC3CCCC3)ccc21` the inhibition was 63% (active). For `Cc1noc(CNC(=O)NCc2cccs2)n1`, the inhibition was -6% (inactive). For `CCCn1c(=N)n(CC(=O)c2ccc(Cl)c(Cl)c2)c2ccccc21`, the inhibition was -3.72% (inactive). For `CC1Oc2ccccc2OC1C(=O)N1CCN(c2nc3c(S(C)(=O)=O)cccc3s2)CC1` (stereo unspecified), the inhibition was -4% (inactive). In the case of `Cc1ccccc1C(=O)NCC(c1ccco1)N1CCc2ccccc21` (stereo unspecified), the inhibition is reported as -7.16% (inactive). For `CCOC(=O)c1c(C)n(-c2ccc(C)cc2)c2ccc(OCC(O)Cn3ccnc3)cc12` (stereo unspecified), the inhibition was 83% (active) and 46% (active). In the case of `CCOc1ccc2nc(N(Cc3ccncc3)C(=O)Cc3ccc(F)cc3)sc2c1`, the inhibition is reported as 13% (inactive). For `COC(=O)c1ccc(NC(=O)C2CCCN(c3ccc(-c4ccc(F)cc4)nn3)C2)cc1` (stereo unspecified), the inhibition was -17% (inactive). In the case of `O=C(c1ccccc1F)N1CCN(c2ccc(-c3cccnc3)nn2)CC1`, the inhibition is reported as -8% (inactive) and -16% (inactive). `O=C(C[C@@H]1C/C=C/CC[C@H](Cc2ccc(F)cc2)C(=O)OC[C@@H](Cc2ccccc2)NC1=O)NCCO` was tested, and the inhibition was -9.28% (inactive). For `Cc1ccc(N2CCn3c2nc2c3c(=O)n(CCN3CCOCC3)c(=O)n2C)cc1Cl`, the inhibition was 0% (inactive). For `CCOc1ccc(N(CC)S(=O)(=O)c2cccc3nsnc23)cc1`, the inhibition was 4.13% (inactive). For `C/C(=N/N=C1/NC(=O)CS1)c1ccccc1`, the inhibition was -2% (inactive). For `CCOc1ccc(-c2cn(S(=O)(=O)c3cccc4nsnc34)nc2N)cc1`, the inhibition was 40.5% (active). In the case of `O=C(C1CC(=O)N(c2ccc(F)cc2)C1)N1CCN(c2ccccc2)CC1` (stereo unspecified), the inhibition is reported as -4.67% (inactive). With `CC(=O)Nc1ccc(C(=O)N2CCc3nc4ccc(Cl)cn4c(=O)c3C2)cc1` the inhibition was -7% (inactive). With `Cn1ccnc1SCC1CCN(C(=O)c2nc3ccccc3s2)CC1` the inhibition was 39% (active). `COc1ccc(S(=O)(=O)NCc2ccccc2-c2ccsc2)cc1Cl` was tested, and the inhibition was -26% (inactive). With `CS(=O)(=O)N1CCN(C(=O)c2cnn3c2OCCC3)CC1` the inhibition was 6% (inactive). In the case of `O=CN1CCN(C(=O)c2ccc(Br)o2)CC1`, the inhibition is reported as -5.54% (inactive). In the case of `CC(C)(CC(=O)NCc1ccc(F)cc1)CC1=NS(=O)(=O)c2ccccc2N1`, the inhibition is reported as -14% (inactive). For `COc1ccc(C(=O)C=C(C)NCc2ccc3c(c2)OCO3)cc1`, the inhibition was 12.8% (inactive). In the case of `CCc1ccc(S(=O)(=O)NN=Cc2ccc3c(c2)OCO3)cc1`, the inhibition is reported as -15.4% (inactive). In the case of `CCCN1CCCc2cc(CCNS(=O)(=O)c3ccc(NC(C)=O)cc3)ccc21`, the inhibition is reported as 85% (active). In the case of `COCCN1CCCc2ccc(NS(=O)(=O)CCc3ccccc3)cc21`, the inhibition is reported as 34% (active). With `COc1ccc(OCC(O)CNc2ccc(C)cc2)cc1` (stereo unspecified) the inhibition was 36% (active). `CN(C)c1nn(CC(=O)NCc2ccc3c(c2)OCO3)cc1-c1ccc(Cl)cc1` was tested, and the inhibition was 1% (inactive). `Cc1cc(NC(=O)C(=O)NCc2cccnc2)ccc1N1CCCC1=O` was tested, and the inhibition was 0% (inactive). With `Cc1cccc2[nH]c(COc3ccc(F)cc3)nc12` the inhibition was -4% (inactive). With `Cc1ccc(Nc2ccc(NCCN)nn2)nc1` the inhibition was 89% (active). In the case of `CN(C)CCCN(C(=O)c1ccc(S(=O)(=O)N2CCCc3ccccc32)cc1)c1nc2ccc(F)cc2s1`, the inhibition is reported as 42% (active). With `O=C(NCc1cccnc1-c1cccs1)c1ccccn1` the inhibition was -5% (inactive). With `COc1cccc(CCNC(=O)C2CS(=O)(=O)CN2C(=O)c2ccccc2)c1` (stereo unspecified) the inhibition was -9% (inactive). For `O=C(CCN1C(=O)C2C3C=CC(C3)C2C1=O)Nc1ccccc1F` (stereo unspecified), the inhibition was -14.1% (inactive). With `Cc1cc2cc3c(N)[nH]nc3nc2cc1C` the inhibition was -6.78% (inactive). For `COc1ccc(-c2nc3n(c2Br)CCC3)cc1`, the inhibition was 18.6% (inactive). With `COCCn1c(SCc2nc(-c3ccc(F)cc3)no2)nc2ccsc2c1=O` the inhibition was -36% (inactive). In the case of `CCOc1ccc(-c2ccc(=O)n(CC(=O)N3CCOCC3)n2)cc1`, the inhibition is reported as -1% (inactive). `COc1cn2c(cc1=O)C(=O)N(CCNC(=O)C1(c3ccc(Cl)cc3)CCCC1)CC2` was tested, and the inhibition was -13% (inactive) and -15% (inactive). `COc1ccc2oc(-c3csc(NC(=O)c4ccc(N5C(=O)CCC5=O)cc4)n3)cc2c1` was tested, and the inhibition was 6% (inactive). In the case of `CCN(CC)c1ccc(C=NNC(=O)c2c[nH]c3ccccc23)cc1`, the inhibition is reported as 16.7% (inactive). `CCCCC[n+]1ccn(C2=C([O-])c3ccccc3C(=O)C2=NS(=O)(=O)c2ccccc2)c1` was tested, and the inhibition was -14.3% (inactive). With `Brc1cccc(-c2nnc3n2CCC3)c1` the inhibition was -16.1% (inactive). With `COc1cc([N+](=O)[O-])cc(C=NNC(=O)c2ccc(C)nc2)c1O` the inhibition was 79.7% (inactive). `Cc1cc(SCC(=O)N2CCCc3ccccc32)n2ncc(-c3ccccc3)c2n1` was tested, and the inhibition was -7% (inactive). In the case of `COc1ccccc1CCNC(=O)CSc1ccc(-c2ccccn2)nn1`, the inhibition is reported as 81.7% (active). In the case of `Cc1ccc2c(c1)C1CN(C)CCC1N2S(=O)(=O)c1cccc(F)c1` (stereo unspecified), the inhibition is reported as 39.2% (active). `Oc1ccc(C=NNC(=S)Nc2cccnc2)c(O)c1O` was tested, and the inhibition was 100% (active). For `CN1CCN(c2nc3ccc(NC(=O)c4ccc5c(c4)OCO5)cc3s2)CC1`, the inhibition was -2% (inactive). In the case of `NS(=O)(=O)c1ccc(CNC(=O)c2ccc(Cl)cc2[N+](=O)[O-])cc1`, the inhibition is reported as -24.6% (inactive). For `COc1ccc(CC2(C)OC(c3ccc(C(C)(C)C)cc3)=NN2C(C)=O)cc1` (stereo unspecified), the inhibition was 62.5% (active). `O=C(Nc1ccc([N+](=O)[O-])cc1Br)C12CC3CC(CC(C3)C1)C2` was tested, and the inhibition was -8% (inactive). With `O=C(Cc1cc(=O)[nH]c(SCc2cccc(Cl)c2)n1)Nc1ccc2c(c1)OCCO2` the inhibition was 12% (inactive). In the case of `O=C1COc2ccc(C(=O)COC(=O)c3ccccc3Cl)cc2N1`, the inhibition is reported as -1.39% (inactive). For `COc1cc(C(CCN2CCN(c3ccccc3)CC2)c2c(OC)cc(OC)c3ccc(=O)oc23)cc(OC)c1OC` (stereo unspecified), the inhibition was -0.54% (inactive). `COc1ccc(OCC(=O)NN=C(C)CC(=O)Nc2ccc(OC)cc2[N+](=O)[O-])cc1` was tested, and the inhibition was -8.04% (inactive). For `COc1cc2nc(N(CCN(C)C)C(=O)c3ccc(S(=O)(=O)N(C)Cc4ccccc4)cc3)sc2cc1OC`, the inhibition was 24% (inactive). In the case of `CCc1ccc(Nc2ccc([N+](=O)[O-])c3nonc23)cc1`, the inhibition is reported as 79.3% (active). In the case of `Cc1ccc(CN2CC(C(=O)N3CCN(S(=O)(=O)c4ccccc4)CC3)CC2=O)cc1` (stereo unspecified), the inhibition is reported as -17.9% (inactive). For `Cc1ccc(SCCC(=O)Nc2cccc(Cl)c2Cl)cc1`, the inhibition was -17% (inactive) and -19% (inactive). For `Clc1cccc(N=C2NN=C(c3ccc4c(c3)OCCO4)CS2)c1`, the inhibition was 44.3% (active). In the case of `CSCC(C)(O)CNS(=O)(=O)c1cccc2ccccc12` (stereo unspecified), the inhibition is reported as -6% (inactive). `O[C@H](c1ccncc1)c1c(-c2ccccc2)[nH]c2ccccc12` was tested, and the inhibition was 2% (inactive). For `CC1(C)CC(=O)c2sc(NC(=O)C3CCCCN3S(C)(=O)=O)nc2C1` (stereo unspecified), the inhibition was -7% (inactive). In the case of `COc1cc(OC)c(OC)cc1/C=C1/C(=O)NC(=N)N1C`, the inhibition is reported as -14.1% (inactive). For `Cc1cc(NC(=O)CSc2nnc(CNC(=O)c3cccs3)o2)no1`, the inhibition was -5% (inactive). With `O=C(c1ccccc1)c1ccccc1C(=O)N1CCC(Oc2ncccc2Cl)CC1` the inhibition was 6% (inactive). With `O=C(NCc1cncc(-c2cccs2)c1)c1ccc2ncsc2c1` the inhibition was -4% (inactive). In the case of `CC(C)NC(=O)c1ccccc1Nc1c([N+](=O)[O-])cc(C(F)(F)F)cc1[N+](=O)[O-]`, the inhibition is reported as 56% (active). For `Cc1cc(=O)[nH]c(-n2nc(C)c(CCC(=O)Nc3ccc(Cl)cc3)c2C)n1`, the inhibition was -4% (inactive). `COc1cccc2cc(C(=O)C3=C(O)C(=O)N(CCN(C)C)[C@@H]3c3ccccc3F)oc12` was tested, and the inhibition was -20% (inactive). `COc1c2ccc(C(=O)NCC3CCCN3c3nc4ccccc4o3)cc2nn1C` (stereo unspecified) was tested, and the inhibition was -11% (inactive). `O=C(c1cccc(Oc2ncccn2)c1)N1CCCC1` was tested, and the inhibition was -8% (inactive). For `O=C(Nc1cccc(-c2nc3ccccc3s2)c1)c1ccc([N+](=O)[O-])cc1`, the inhibition was -2% (inactive). In the case of `CCCOc1ccc(-c2nc(C#N)c(N3CCCCC3)o2)cc1`, the inhibition is reported as 90% (active). `O=C(OCC(=O)N1CCc2ccccc21)c1ccc([N+](=O)[O-])cc1` was tested, and the inhibition was -10.4% (inactive). In the case of `COc1cccc2sc(N(CCCN(C)C)C(=O)c3ccc(F)cc3)nc12`, the inhibition is reported as -18% (inactive). With `O=C(Nc1cnc(N2CCN(c3ccccc3)CC2)nc1)c1c(F)cccc1F` the inhibition was -6% (inactive). `Cc1nn(C)c(C)c1S(=O)(=O)NCC1CCN(c2ccccn2)CC1` was tested, and the inhibition was 2% (inactive).
